# Assay results as given in PubChem BioAssay (NCI).
# About 79,000 compounds went through this panel and 15% of them were active in at least one assay; those are over-represented in the sample as a whole. A number with no mark means an inactive call. Activity calls are given as the source filed them. No stated cut-off is given here; in the data, active means growth inhibition above about 70%; inactive means the rest.
# Tests used:
# [1] = NCI Yeast Anticancer Drug Screen. Data for the rad52 strain (AID 147);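 further: 0% = growth of vehicle-treated control cultures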; details: S. cerevisiae rad52 mutant growth inhibition, active compounds read high
# Summary of the method: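 Compounds are applied to a genetically defined yeast strain lacking normal DNA damage repair, and inhibition of growth is expressed relative to cultures given vehicle only.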
# [2] = NCI Yeast Anticancer Drug Screen. Data for the wt1 strain (AID 149);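 further: 0% = growth of vehicle-treated wt1 cultures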; details: S. cerevisiae wt1 strain (SPY 50644) growth inhibition, active compounds read high
# Summary of the method: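 Vehicle-normalised growth inhibition; strain wt1; compound exposure.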
# [3] = NCI Yeast Anticancer Drug Screen. Data for the rad50EPP+ strain (AID 151);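 further: 0% = growth of vehicle-treated control cultures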; details: S. cerevisiae rad50 mutant strain, active compounds read high
# Summary of the method: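 Compounds were applied to the rad50EPP+ yeast strain, which bears a defined DNA repair alteration, and growth inhibition was determined relative to vehicle-treated cultures.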
# [4] = NCI Yeast Anticancer Drug Screen. Data for the mgt1 strain (AID 153); details: S. cerevisiae mgt1 mutant growth inhibition, active compounds read high
# Summary of the method: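 Strain: mgt1 yeast, one of a set carrying defined DNA damage repair or cell cycle control alterations. Compound-treated growth compared with vehicle.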
# [5] = NCI Yeast Anticancer Drug Screen. Data for the rad50 strain (AID 155);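 further: 0% = growth of vehicle-only cultures of the same strain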; details: S. cerevisiae rad50 strain growth inhibition, active compounds read high
# Summary of the method: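 A DNA repair-deficient yeast mutant serves as the test organism; compound-induced growth inhibition is calculated against vehicle-treated cells.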
# [6] = NCI Yeast Anticancer Drug Screen. Data for the mec2-1 strain (AID 157); details: S. cerevisiae mec2-1 strain, active compounds read high
# Summary of the method: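 Strain: mec2-1 (DNA repair/cell cycle alteration). Compound exposure, then growth measured; inhibition expressed relative to vehicle.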
# [7] = NCI Yeast Anticancer Drug Screen. Data for the rad14 strain (AID 159);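 further: 0% = growth of vehicle-treated control cultures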; details: S. cerevisiae rad14 strain growth inhibition, active compounds read high
# Summary of the method: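 Vehicle-treated cultures served as the baseline for growth inhibition of a DNA repair-mutant yeast strain exposed to each compound.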
# [8] = NCI Yeast Anticancer Drug Screen. Data for the sgs1 mgt1 strain (AID 161);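 further: 0% = growth of cultures given vehicle only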; details: S. cerevisiae sgs1 mgt1 strain, active compounds read high
# Summary of the method: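 Genetically altered yeast, compound exposure, growth inhibition relative to vehicle.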
# [9] = NCI Yeast Anticancer Drug Screen. Data for the CLN2oe strain (AID 163);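 further: 0% = growth of vehicle-only control cultures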; details: S. cerevisiae CLN2oe strain, active compounds read high
# Summary of the method: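 Growth of a genetically modified yeast strain is measured after compound exposure and compared with cultures given vehicle alone.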
# [10] = NCI Yeast Anticancer Drug Screen. Data for the cln2 rad14 strain (AID 165);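 further: 0% = growth equal to vehicle treated cultures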; details: S. cerevisiae cln2 rad14 strain, active compounds read high
# Summary of the method: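 Compounds are applied to the cln2 rad14 yeast strain, and growth is then compared with that of vehicle-treated cultures to give inhibition.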
# [11] = NCI Yeast Anticancer Drug Screen. Data for the bub3 strain (AID 167); details: S. cerevisiae bub3 mutant strain, active compounds read high
# Summary of the method: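 Inhibition values come from growth of compound-treated mutant yeast normalised to vehicle-treated controls.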
# [12] = NCI Yeast Anticancer Drug Screen. Data for the wt2 strain (AID 169);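 further: 0% = growth of vehicle-treated yeast cultures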; details: S. cerevisiae wt2 strain growth inhibition, active compounds read high
# Summary of the method: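 This strain belongs to a panel of yeast strains with defined genetic alterations in DNA damage repair or cell cycle control. Compounds are applied, and growth inhibition is measured against vehicle-treated cultures.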
# [13] = NCI Yeast Anticancer Drug Screen. Data for the sgs1 strain (AID 173);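 further: 0% = growth of vehicle-only control cultures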; details: S. cerevisiae sgs1 mutant, active compounds read high
# Summary of the method: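 Growth of a yeast strain bearing a defined genetic alteration is measured after compound treatment. Inhibition is expressed relative to vehicle-only controls.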
# [14] = NCI Yeast Anticancer Drug Screen. Data for the mlh1 rad18 strain (AID 175); details: S. cerevisiae mlh1 rad18 strain growth inhibition, active compounds read high
# Summary of the method: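 Read-out is yeast growth inhibition, calculated against vehicle-only controls. The compound was applied to a strain engineered with DNA damage repair alterations.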
# [15] = NCI Yeast Anticancer Drug Screen. Data for the rad18 strain (AID 177); details: S. cerevisiae rad18 mutant growth inhibition, active compounds read high
# Summary of the method: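 Growth of the mutant yeast strain after compound exposure, normalised to vehicle-only cultures.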
# [16] = at 5.0 µM (retest, dose inferred, filed as 0.5)
# [17] = at 50.0 µM (retest, dose inferred, filed as 5.0)
smiles,measurement,setting,value
Cc1c2c(nc3ccccc13)C(=O)c1cccnc1C2=O,growth inhibition,[1]; at 1.2 µM,-10%
same,growth inhibition,[1]; at 3.7 µM,0%
same,growth inhibition,[1]; at 11.0 µM,9%
same,growth inhibition,[1]; at 33.0 µM,75% (active)
same,growth inhibition,[1]; at 100.0 µM,94% (active)
same,growth inhibition,[2]; at 1.2 µM,2%
same,growth inhibition,[2]; at 3.7 µM,9%
same,growth inhibition,[2]; at 11.0 µM,6%
same,growth inhibition,[2]; at 33.0 µM,17%
same,growth inhibition,[2]; at 100.0 µM,81% (active)
same,growth inhibition,[3]; at 1.2 µM,-6%
same,growth inhibition,[3]; at 3.7 µM,-11%
same,growth inhibition,[3]; at 11.0 µM,-2%
same,growth inhibition,[3]; at 33.0 µM,45%
same,growth inhibition,[3]; at 100.0 µM,92% (active)
same,growth inhibition,[4]; at 1.2 µM,1%
same,growth inhibition,[4]; at 3.7 µM,-1%
same,growth inhibition,[4]; at 11.0 µM,-10%
same,growth inhibition,[4]; at 33.0 µM,13%
same,growth inhibition,[4]; at 100.0 µM,78% (active)
same,growth inhibition,[5]; at 1.2 µM,9%
same,growth inhibition,[5]; at 3.7 µM,15%
same,growth inhibition,[5]; [16],57%
same,growth inhibition,[5]; at 11.0 µM,21%
same,growth inhibition,[5]; at 33.0 µM,78% (active)
same,growth inhibition,[5]; [17],90% (active)
same,growth inhibition,[5]; at 50.0 µM,77.8% (active)
same,growth inhibition,[5]; at 100.0 µM,94% (active)
same,growth inhibition,[6]; at 1.2 µM,-18%
same,growth inhibition,[6]; at 3.7 µM,-10%
same,growth inhibition,[6]; [16],-4%
same,growth inhibition,[6]; at 11.0 µM,-13%
same,growth inhibition,[6]; at 33.0 µM,7%
same,growth inhibition,[6]; [17],90% (active)
same,growth inhibition,[6]; at 50.0 µM,66.8%
same,growth inhibition,[6]; at 100.0 µM,83% (active)
same,growth inhibition,[7]; at 1.2 µM,3%
same,growth inhibition,[7]; at 3.7 µM,3%
same,growth inhibition,[7]; at 11.0 µM,4%
same,growth inhibition,[7]; at 33.0 µM,23%
same,growth inhibition,[7]; at 100.0 µM,81% (active)
same,growth inhibition,[8]; [16],1%
same,growth inhibition,[8]; [17],78% (active)
same,growth inhibition,[8]; at 50.0 µM,79.2% (active)
same,growth inhibition,[9]; at 1.2 µM,-8%
same,growth inhibition,[9]; at 3.7 µM,1%
same,growth inhibition,[9]; at 11.0 µM,3%
same,growth inhibition,[9]; at 33.0 µM,11%
same,growth inhibition,[9]; at 100.0 µM,78% (active)
same,growth inhibition,[10]; [16],-1%
same,growth inhibition,[10]; [17],72% (active)
same,growth inhibition,[10]; at 50.0 µM,64%
same,growth inhibition,[11]; at 1.2 µM,5%
same,growth inhibition,[11]; at 3.7 µM,7%
same,growth inhibition,[11]; [16],12%
same,growth inhibition,[11]; at 11.0 µM,-13%
same,growth inhibition,[11]; at 33.0 µM,4%
same,growth inhibition,[11]; [17],83% (active)
same,growth inhibition,[11]; at 50.0 µM,75.7% (active)
same,growth inhibition,[11]; at 100.0 µM,83% (active)
same,growth inhibition,[12]; at 1.2 µM,3%
same,growth inhibition,[12]; at 3.7 µM,-3%
same,growth inhibition,[12]; at 11.0 µM,17%
same,growth inhibition,[12]; at 33.0 µM,20%
same,growth inhibition,[12]; at 100.0 µM,73% (active)
same,growth inhibition,[13]; at 1.2 µM,-9%
same,growth inhibition,[13]; at 3.7 µM,-11%
same,growth inhibition,[13]; at 11.0 µM,-9%
same,growth inhibition,[13]; at 33.0 µM,11%
same,growth inhibition,[13]; at 100.0 µM,81% (active)
same,growth inhibition,[14]; [16],19%
same,growth inhibition,[14]; [17],90% (active)
same,growth inhibition,[14]; at 50.0 µM,84% (active)
same,growth inhibition,[15]; at 1.2 µM,-11%
same,growth inhibition,[15]; at 3.7 µM,-5%
same,growth inhibition,[15]; at 11.0 µM,0%
same,growth inhibition,[15]; at 33.0 µM,23%
same,growth inhibition,[15]; at 100.0 µM,90% (active)
CCN(CC)CCCNc1ccc([N+](=O)[O-])c2nc3ccc(OC)cc3c(NCCCN(CC)CC)c12,growth inhibition,[1]; at 1.2 µM,15%
same,growth inhibition,[1]; at 3.7 µM,6%
same,growth inhibition,[1]; at 11.0 µM,9%
same,growth inhibition,[1]; at 33.0 µM,11%
same,growth inhibition,[1]; at 100.0 µM,19%
same,growth inhibition,[2]; at 1.2 µM,-81%
same,growth inhibition,[2]; at 3.7 µM,0%
same,growth inhibition,[2]; at 11.0 µM,-2%
same,growth inhibition,[2]; at 33.0 µM,-2%
same,growth inhibition,[2]; at 100.0 µM,0%
same,growth inhibition,[3]; at 1.2 µM,0%
same,growth inhibition,[3]; at 3.7 µM,3%
same,growth inhibition,[3]; at 11.0 µM,4%
same,growth inhibition,[3]; at 33.0 µM,9%
same,growth inhibition,[3]; at 100.0 µM,13%
same,growth inhibition,[4]; at 1.2 µM,2%
same,growth inhibition,[4]; at 3.7 µM,2%
same,growth inhibition,[4]; at 11.0 µM,3%
same,growth inhibition,[4]; at 33.0 µM,1%
same,growth inhibition,[4]; at 100.0 µM,1%
same,growth inhibition,[5]; at 1.2 µM,-2%
same,growth inhibition,[5]; at 3.7 µM,-1%
same,growth inhibition,[5]; [16],23%
same,growth inhibition,[5]; at 11.0 µM,-1%
same,growth inhibition,[5]; at 33.0 µM,4%
same,growth inhibition,[5]; [17],18%
same,growth inhibition,[5]; at 50.0 µM,66.5%
same,growth inhibition,[5]; at 100.0 µM,9%
same,growth inhibition,[6]; at 1.2 µM,-1%
same,growth inhibition,[6]; at 3.7 µM,2%
same,growth inhibition,[6]; [16],6%
same,growth inhibition,[6]; at 11.0 µM,-2%
same,growth inhibition,[6]; at 33.0 µM,1%
same,growth inhibition,[6]; [17],26%
same,growth inhibition,[6]; at 50.0 µM,5.05%
same,growth inhibition,[6]; at 100.0 µM,1%
same,growth inhibition,[7]; at 1.2 µM,-1%
same,growth inhibition,[7]; at 3.7 µM,0%
same,growth inhibition,[7]; at 11.0 µM,-1%
same,growth inhibition,[7]; at 33.0 µM,0%
same,growth inhibition,[7]; at 100.0 µM,1%
same,growth inhibition,[8]; [16],-8%
same,growth inhibition,[8]; [17],20%
same,growth inhibition,[8]; at 50.0 µM,13%
same,growth inhibition,[9]; at 1.2 µM,-10%
same,growth inhibition,[9]; at 3.7 µM,-9%
same,growth inhibition,[9]; at 11.0 µM,-4%
same,growth inhibition,[9]; at 33.0 µM,-6%
same,growth inhibition,[9]; at 100.0 µM,-2%
same,growth inhibition,[10]; [16],43%
same,growth inhibition,[10]; [17],57%
same,growth inhibition,[10]; at 50.0 µM,24.8%
same,growth inhibition,[11]; at 1.2 µM,-6%
same,growth inhibition,[11]; at 3.7 µM,-7%
same,growth inhibition,[11]; [16],14%
same,growth inhibition,[11]; at 11.0 µM,-7%
same,growth inhibition,[11]; at 33.0 µM,-6%
same,growth inhibition,[11]; [17],6%
same,growth inhibition,[11]; at 50.0 µM,13.4%
same,growth inhibition,[11]; at 100.0 µM,-4%
same,growth inhibition,[12]; at 1.2 µM,-2%
same,growth inhibition,[12]; at 3.7 µM,0%
same,growth inhibition,[12]; at 11.0 µM,1%
same,growth inhibition,[12]; at 33.0 µM,-1%
same,growth inhibition,[12]; at 100.0 µM,0%
same,growth inhibition,[13]; at 1.2 µM,2%
same,growth inhibition,[13]; at 3.7 µM,5%
same,growth inhibition,[13]; at 11.0 µM,2%
same,growth inhibition,[13]; at 33.0 µM,1%
same,growth inhibition,[13]; at 100.0 µM,1%
same,growth inhibition,[14]; [16],13%
same,growth inhibition,[14]; [17],37%
same,growth inhibition,[14]; at 50.0 µM,0.2%
same,growth inhibition,[15]; at 1.2 µM,0%
same,growth inhibition,[15]; at 3.7 µM,0%
same,growth inhibition,[15]; at 11.0 µM,6%
same,growth inhibition,[15]; at 33.0 µM,4%
same,growth inhibition,[15]; at 100.0 µM,7%
